According to the supplement of paper PMC6522484:
± gives the standard deviation of the averaged measurements.

How the values were obtained:
[1] = system: DLD1; assay: cell viability (CellTiter-Glo) relative to plate median (fraction of plate median); higher = more viable cells; settings: 5 µM; treatment time 24 h; reporter: 7TFP
In short: (§1)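 Colorectal cancer cell lines stably transduced with lentiviral TCF/Wnt firefly luciferase reporters (7TFP or TCF4/Wnt) were seeded in 384-well plates. 24 h later they received library compounds at a final 5 µM for 24 h. Parallel plates were read for firefly luciferase or CellTiterGlo luminescence on a Tecan F500 reader. Each well's signal was normalised to the plate median (webcellHTS2, additive, no log transformation), and the mean of two independent replicates is reported.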

[2] = system: HCT116; assay: as above; settings: 5 µM; treatment time 24 h; reporter: TCF4/Wnt
In short: as §1

[3] = system: SW480; assay: as above; settings: 5 µM; treatment time 24 h; reporter: 7TFP
In short: as §1

[4] = system: DLD1; assay: TCF/Wnt firefly luciferase reporter signal relative to plate median (fraction of plate median); higher = higher Wnt reporter signal; settings: 5 µM; treatment time 24 h; reporter: 7TFP
In short: as §1

[5] = system: SW480; assay: as above; settings: 5 µM; treatment time 24 h; reporter: 7TFP
In short: as §1

Row | Compound | cell viability [1] | cell viability [2] | cell viability [3] | TCF/Wnt firefly luciferase reporter signal [4] | TCF/Wnt firefly luciferase reporter signal [5]
1 | CCN1C[C@]2(COC)[C@H](O)C[C@H](OC)[C@@]34[C@@H]5C[C@@]6(O)[C@H](OC(=O)c7ccccc7)[C@@H]5[C@@](OC(C)=O)([C@@H]([C@H](OC)[C@H]23)[C@@H]14)[C@@H](O)[C@@H]6OC | 0.943 ± 0.066 | 1.04 ± 0.05 | 1.02 ± 0.06 | 0.931 ± 0.057 | 0.955 ± 0.19
2 | COP(=S)(OC)Oc1ccc(SC)c(C)c1 | 1 ± 0.014 | 1.07 ± 0.085 | 1.04 ± 0.042 | 1.07 ± 0.028 | 1.01 ± 0.1
3 | CC(=O)Nc1cc([As](=O)(O)O)ccc1O | 1.04 ± 0.064 | 0.994 ± 0.023 | 1.02 | 1.13 ± 0.085 | 0.973 ± 0.038
4 | CN[C@@H]1[C@@H](O)[C@@H](O[C@@H]2[C@@H](O)[C@H](O[C@H]3O[C@H](CN)CC[C@H]3N)[C@@H](N)C[C@H]2N)OC[C@]1(C)O.CN[C@@H]1[C@@H](O)[C@@H](O[C@@H]2[C@@H](O)[C@H](O[C@H]3O[C@H]([C@@H](C)N)CC[C@H]3N)[C@@H](N)C[C@H]2N)OC[C@]1(C)O.CN[C@@H]1[C@@H](O)[C@@H](O[C@@H]2[C@@H](O)[C@H](O[C@H]3O[C@H]([C@@H](C)NC)CC[C@H]3N)[C@@H](N)C[C@H]2N)OC[C@]1(C)O | 1.06 ± 0.17 | 0.997 ± 0.089 | 1.03 ± 0.063 | 1.03 ± 0.028 | 1.04 ± 0.069
5 | O=C1C=C2C=C[C@@H]3C[C@@]2(O1)[C@H]1CCCCN31 | 1.1 ± 0.057 | 1.11 ± 0.064 | 1.02 ± 0.063 | 1.01 ± 0.023 | 0.988 ± 0.013
6 | CC1=NCCc2c1[nH]c1cc(O)ccc21 | 0.971 ± 0.069 | 1.01 ± 0.11 | 1.02 ± 0.014 | 1.02 ± 0.17 | 0.988 ± 0.031
7 | CCCCCCCCC(=O)NCc1ccc(O)c(OC)c1 | 1.04 ± 0.064 | 0.972 ± 0.025 | 0.981 ± 0.056 | 0.792 ± 0.14 | 0.822 ± 0.061
8 | CC(CC(C(N)=O)(c1ccccc1)c1ccccc1)N(C)C (stereo not given) | 0.995 ± 0.022 | 1.08 ± 0.035 | 1.01 ± 0.026 | 1 ± 0.014 | 1.01 ± 0.028
9 | NCCc1c[nH]c2ccccc12 | 0.991 ± 0.041 | 1.03 ± 0.16 | 0.952 ± 0.061 | 0.988 ± 0.045 | 1.03 ± 0.021
10 | O=[N+]([O-])c1cc(O)c(O)c([N+](=O)[O-])c1 | 0.891 ± 0.081 | 0.942 ± 0.096 | 1.03 ± 0.073 | 0.831 ± 0.27 | 0.852 ± 0.044
11 | C[C@H]1C(=O)O[C@@H]2CCN3CC=C(COC(=O)[C@](C)(O)[C@]1(C)O)[C@H]23 | 1 ± 0.023 | 1.04 ± 0.09 | 1.015 ± 0.0071 | 0.919 ± 0.035 | 0.998 ± 0.06
12 | NC(=O)Cc1ccccc1 [Phenylacetamide] | 1.11 ± 0.071 | 1.005 ± 0.0071 | 1.01 ± 0.016 | 1.11 ± 0.14 | 1.11
